Results as given in PubChem BioAssay (NCI).
About 83,000 compounds went through this panel and 20% of them were active in at least one assay; those are over-represented in the sample as a whole.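 Growth was measured after 48 h exposure to one concentration of compound in 96-well plates. Values under 10 count as active.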 Activity calls are given as the source filed them.

What was measured:
Assay in all cases: NCI-60 one-dose screen, 48 h (100 = growth as untreated, 0 = no growth, -100 = all killed)
Settings in all cases: 10 µM unless noted
NCI-H23 lung = system: NCI-H23 lung
NCI-H322M lung = system: NCI-H322M lung
HOP-62 NSCLC = system: HOP-62 NSCLC
NCI-H460 lung = system: NCI-H460 lung
HOP-92 NSCLC = system: HOP-92 NSCLC
NCI-H522 lung = system: NCI-H522 lung
A549/ATCC NSCLC = system: A549/ATCC NSCLC
786-0 renal = system: 786-0 renal
COLO 205 colon = system: COLO 205 colon
DU-145 prostate = system: DU-145 prostate
K-562 leukemia = system: K-562 leukemia
MALME-3M melanoma = system: MALME-3M melanoma
MDA-MB-231 breast = system: MDA-MB-231 breast
RXF 393 renal = system: RXF 393 renal
SF-268 CNS = system: SF-268 CNS
SF-539 CNS = system: SF-539 CNS
UACC-257 melanoma = system: UACC-257 melanoma
M14 melanoma = system: M14 melanoma
HCT-15 colon = system: HCT-15 colon
SF-295 CNS = system: SF-295 CNS

Measured: growth

Cc1ccc(OCCCCCCNCCO)c(C)c1
inactive: NCI-H23 lung 19.8% | NCI-H322M lung 11.1% | HOP-62 NSCLC 10.1% | HOP-92 NSCLC 12.8% | 786-0 renal 11.3% | DU-145 prostate 21.5% | MDA-MB-231 breast 18% | HCT-15 colon 22.8%
active: NCI-H460 lung -20.9% | NCI-H522 lung -8.65% | A549/ATCC NSCLC 5.92% | COLO 205 colon 1.75% | K-562 leukemia 6.98% | MALME-3M melanoma -0.226% | RXF 393 renal -2.46% | SF-268 CNS 4.83% | SF-539 CNS -14.7% | UACC-257 melanoma -8.91% | M14 melanoma -0.43%

CCCCc1ccc(NS(=O)(=O)c2cc3c4c(c2)CCN4C(=O)CC3)cc1
inactive: NCI-H23 lung 21.2% | NCI-H322M lung 32.7% | NCI-H522 lung 13.9% | A549/ATCC NSCLC 10.6% | COLO 205 colon 14.5% | DU-145 prostate 16.4% | MALME-3M melanoma 17.8% | MDA-MB-231 breast 35.7% | RXF 393 renal 32.5% | UACC-257 melanoma 16.3% | HCT-15 colon 32.6%
active: HOP-62 NSCLC 8.96% | NCI-H460 lung 4.33% | HOP-92 NSCLC 3.41% | 786-0 renal -1.95% | K-562 leukemia 7.56% | SF-268 CNS 5.78% | SF-539 CNS 7.3% | M14 melanoma -12.8%

Cn1c2c(c(=O)[nH]c1=O)NC1=C(C(=O)c3ccccc31)C1(C=C(O)c3ccccc31)N2 (stereo not drawn)
inactive: NCI-H23 lung 109% | NCI-H322M lung 113% | HOP-62 NSCLC 101% | NCI-H460 lung 111% | HOP-92 NSCLC 75.7% | NCI-H522 lung 99.9% | A549/ATCC NSCLC 102% | 786-0 renal 97.7% | COLO 205 colon 121% | DU-145 prostate 89% | K-562 leukemia 112% | MALME-3M melanoma 124% | MDA-MB-231 breast 105% | SF-268 CNS 103% | SF-295 CNS 135% | SF-539 CNS 107% | UACC-257 melanoma 115% | M14 melanoma 96.8%

Cc1cc(Nc2ccc(OCc3ccccc3)cc2)nc2cc(O)ccc12
active: K-562 leukemia 5.02%
inactive: NCI-H23 lung 55% | NCI-H322M lung 76.2% | HOP-62 NSCLC 57.7% | NCI-H460 lung 47.2% | HOP-92 NSCLC 15.8% | NCI-H522 lung 53.2% | A549/ATCC NSCLC 66.6% | 786-0 renal 72.2% | COLO 205 colon 21.9% | DU-145 prostate 86.4% | MALME-3M melanoma 43.6% | MDA-MB-231 breast 37.7% | RXF 393 renal 93.7% | SF-268 CNS 79.8% | SF-539 CNS 97.5% | UACC-257 melanoma 43.7% | M14 melanoma 40.4% | HCT-15 colon 16.9%

O=CCCCC(O)C=O (stereo not drawn)
inactive: NCI-H23 lung 96.3% | NCI-H322M lung 109% | HOP-62 NSCLC 95% | NCI-H460 lung 101% | HOP-92 NSCLC 107% | NCI-H522 lung 107% | A549/ATCC NSCLC 105% | 786-0 renal 97.5% | COLO 205 colon 100% | DU-145 prostate 106% | K-562 leukemia 103% | MALME-3M melanoma 104% | MDA-MB-231 breast 115% | RXF 393 renal 102% | SF-268 CNS 106% | SF-539 CNS 105% | UACC-257 melanoma 106% | M14 melanoma 105% | HCT-15 colon 108%

CCCCC1COc2cccc3c2N1C=C/C3=C\C(=O)N(C)c1ccccc1 (stereo not drawn)
inactive: NCI-H23 lung 26.6% | NCI-H322M lung 89.2% | HOP-62 NSCLC 78.2% | NCI-H460 lung 64% | HOP-92 NSCLC 48.4% | NCI-H522 lung 55.6% | A549/ATCC NSCLC 71.6% | 786-0 renal 79.3% | COLO 205 colon 72.9% | DU-145 prostate 82.9% | K-562 leukemia 26.2% | MALME-3M melanoma 59.9% | MDA-MB-231 breast 62.9% | RXF 393 renal 89.6% | SF-268 CNS 70.4% | SF-295 CNS 52.2% | SF-539 CNS 84% | UACC-257 melanoma 53% | M14 melanoma 65.1% | HCT-15 colon 86.3%

C1=CC2(C=C1)OC21CCC2(C=CC3(C2)OC3C2CCCCC2)CC1 (stereo not drawn)
inactive: NCI-H23 lung 116% | NCI-H322M lung 105% | HOP-62 NSCLC 112% | NCI-H460 lung 103% | HOP-92 NSCLC 104% | NCI-H522 lung 106% | A549/ATCC NSCLC 101% | 786-0 renal 100% | COLO 205 colon 120% | DU-145 prostate 112% | K-562 leukemia 113% | MALME-3M melanoma 108% | MDA-MB-231 breast 108% | RXF 393 renal 119% | SF-268 CNS 104% | SF-295 CNS 106% | SF-539 CNS 101% | UACC-257 melanoma 108% | M14 melanoma 102% | HCT-15 colon 101%

Nc1nc(N)c2c(n1)NC1(C=C(O)c3ccccc31)C1=C(N2)c2ccccc2C1=O (stereo not drawn)
inactive: NCI-H23 lung 104% | NCI-H322M lung 123% | HOP-62 NSCLC 104% | NCI-H460 lung 105% | HOP-92 NSCLC 87% | NCI-H522 lung 95.3% | A549/ATCC NSCLC 110% | 786-0 renal 104% | COLO 205 colon 118% | DU-145 prostate 98.7% | K-562 leukemia 95.5% | MALME-3M melanoma 108% | MDA-MB-231 breast 107% | SF-268 CNS 104% | SF-295 CNS 109% | SF-539 CNS 109% | UACC-257 melanoma 120% | M14 melanoma 105% | HCT-15 colon 112%

COc1ccc(C2c3ccc4ccccc4c3Oc3ncn(CCCn4ccnc4)c(=N)c32)cc1OC (stereo not drawn)
inactive: NCI-H23 lung 60.6% | NCI-H322M lung 49.8% | HOP-62 NSCLC 73.4% | NCI-H460 lung 55.8% | HOP-92 NSCLC 24.3% | NCI-H522 lung 72.6% | A549/ATCC NSCLC 55.3% | 786-0 renal 68.4% | COLO 205 colon 53.4% | DU-145 prostate 79% | K-562 leukemia 15.6% | MDA-MB-231 breast 69.2% | RXF 393 renal 73.2% | SF-268 CNS 89.5% | SF-539 CNS 67.8% | UACC-257 melanoma 72.4% | M14 melanoma 49.6% | HCT-15 colon 68.5%
active: SF-295 CNS -7.39%

OC(c1ccccc1)c1nnc(SCc2ccccc2)n1Cc1ccccc1 (stereo not drawn)
inactive: NCI-H23 lung 98.2% | NCI-H322M lung 106% | HOP-62 NSCLC 91.5% | NCI-H460 lung 106% | HOP-92 NSCLC 58.8% | NCI-H522 lung 86.6% | A549/ATCC NSCLC 94.1% | 786-0 renal 95.4% | COLO 205 colon 102% | DU-145 prostate 108% | K-562 leukemia 84.4% | MALME-3M melanoma 77.3% | MDA-MB-231 breast 103% | SF-268 CNS 94.2% | SF-295 CNS 83.4% | SF-539 CNS 101% | UACC-257 melanoma 103% | M14 melanoma 88% | HCT-15 colon 88.9%

COc1ccc(-c2cn3c(C(=O)Nc4ccccc4Cl)c(-c4ccccc4)c4c3n2CCCC4)cc1
inactive: NCI-H23 lung 86.8% | NCI-H322M lung 102% | HOP-62 NSCLC 88.1% | NCI-H460 lung 75.2% | HOP-92 NSCLC 64.3% | NCI-H522 lung 76.7% | A549/ATCC NSCLC 85.3% | 786-0 renal 90.8% | COLO 205 colon 77.2% | DU-145 prostate 86.2% | K-562 leukemia 49.8% | MDA-MB-231 breast 87.3% | RXF 393 renal 109% | SF-268 CNS 93.1% | SF-295 CNS 54.7% | SF-539 CNS 87% | UACC-257 melanoma 91.3% | M14 melanoma 73.6% | HCT-15 colon 60.8%

CCOc1c(Br)cc(C2C(C(=O)OC)=CN(C)C=C2C(=O)OC)cc1OC
active: COLO 205 colon -88.1% | K-562 leukemia 8.68%
inactive: NCI-H23 lung 98% | NCI-H322M lung 76.3% | HOP-62 NSCLC 84.6% | NCI-H460 lung 48.3% | HOP-92 NSCLC 39.2% | NCI-H522 lung 75.9% | A549/ATCC NSCLC 85.9% | 786-0 renal 58.3% | DU-145 prostate 91.4% | MDA-MB-231 breast 49.4% | RXF 393 renal 64.2% | SF-268 CNS 68.1% | SF-295 CNS 24% | SF-539 CNS 94.2% | HCT-15 colon 41%

COc1ccc(-c2nocc2-c2cccs2)cc1
inactive: NCI-H23 lung 105% | NCI-H322M lung 102% | HOP-62 NSCLC 101% | NCI-H460 lung 102% | HOP-92 NSCLC 86.6% | NCI-H522 lung 98.5% | A549/ATCC NSCLC 99.3% | 786-0 renal 103% | COLO 205 colon 115% | DU-145 prostate 107% | MALME-3M melanoma 106% | MDA-MB-231 breast 92.8% | SF-268 CNS 101% | SF-295 CNS 95.1% | SF-539 CNS 101% | UACC-257 melanoma 118% | M14 melanoma 111%

COc1ccc(/C=C2\N=C(c3ccccc3)N(c3ccc(-c4nc5ccc(C)cc5s4)cc3)C2=O)cc1
inactive: NCI-H23 lung 87.1% | NCI-H322M lung 60.3% | HOP-62 NSCLC 99.2% | NCI-H460 lung 89.6% | HOP-92 NSCLC 82.4% | NCI-H522 lung 67.1% | A549/ATCC NSCLC 70% | 786-0 renal 91% | COLO 205 colon 97.1% | DU-145 prostate 77.9% | K-562 leukemia 82.4% | MALME-3M melanoma 94.6% | RXF 393 renal 99% | SF-268 CNS 61.1% | SF-295 CNS 75.5% | SF-539 CNS 93.3% | UACC-257 melanoma 111% | M14 melanoma 98.9% | HCT-15 colon 82.1%
